Experimental findings from PubChem BioAssay (Tox21) are described below.

“And” between values parts separate entries of the source, which are not always exact repeats. Identical values can stand only once. Values without a mark were called inactive. Results filed as inconclusive are left out. The source made the active and inactive calls. Unless noted, the call rests on the fitted dose curve; in most records, active means well fitted curve in the direction sought with a large enough effect in the repeat runs; inconclusive means weak or mixed curves; inactive means no such curve, though single readings can be large; an effect the other way counts as inactive or inconclusive.

The nature of assay [1]: Human pregnane X receptor (PXR) small molecule agonists, qHTS cell viability counter screen (AID 1346977). Further: nearly all actives have a fitted effect of over 50% in size. Further: potency means the concentration at half of the fitted maximal effect. Summed up:
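In each well, the PXR reporter HepG2 line was checked for viability: CellTiter-Fluor reagent added 23hr post-dosing, fluorescence read after 1hr incubation at 37C.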

Assay [2] in a line: Caspase-3/7 induction in HepG2 cells by small molecules, qHTS assay (AID 1346978). Further: nearly all actives have a fitted effect of over 15% in size. Summed up: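 Wild-type HepG2 cells (2,000/well) were settled 5 h at 37 C, 5% CO2, then exposed to compounds in DMSO for 17 h. Caspase-3/7 activity was read by luminescence 30 min after adding Caspase-Glo 3/7 reagent at room temperature.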
On the technique in general: In qHTS, concentration-response curves come from the screen itself.

Assay [3] in a line: Caspase-3/7 induction in CHO-K1 cells by small molecules, qHTS assay (AID 1346980). Further: nearly all actives have a fitted effect of over 15% in size. Further: potency means the concentration at half of the fitted maximal effect. An outline of the steps: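 Wild-type cells were seeded at 1,500 per well and settled 5 hr at 37 C, 5% CO2, then exposed to DMSO-dissolved compounds for 17 hr. Caspase-Glo 3/7 reagent was added, and luminescence was read after 30min at room temperature.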
Assay [4] addresses Nuclear receptor subfamily 1 group I member 2 (Homo sapiens) (UniProt O75469). As to the kind of experiment: Human pregnane X receptor (PXR) small molecule agonists, qHTS assay (AID 1346982). Further: nearly all actives have a fitted effect of over 35% in size. Further: potency means the concentration at half of the fitted maximal effect. An outline of the steps:
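Luciferase signal from ONE-Glo (30 min, room temperature) measured activation of hPXR-driven CYP3A4 reporter expression in PXR-Luc HepG2 cells treated with compounds for 24 hr at 37 C.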

Assay [5] addresses Acetylcholinesterase (Homo sapiens) (UniProt P22303). Nature of the assay: Acetylcholinesterase (AChE) small molecule antagonists: colormetric cell-based qHTS assay (AID 1347395; calls by dose curve; further: nearly all actives have a fitted effect of over 30% in size; further: potency means the concentration at half of the fitted maximal effect). Summed up: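 After overnight attachment at 37 C, SH-SY5Y cells get 30 min compound exposure; detection cocktail (acetylthiocholine, DTNB) then incubates 90 min at 37 C, and absorbance reflects AChE-generated thiocholine.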

Assay [6] in a line: Caspase-3/7 induction in HepG2 cells by small molecules, qHTS cell viability counter screen (AID 1346981). Further: nearly all actives have a fitted effect of over 30% in size. Further: potency means the concentration at half of the fitted maximal effect. An outline of the steps:
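HepG2, WT, 2,000 cells/well; 5 hr pre-incubation 37 C/5% CO2; compound pin-transferred from DMSO; 16 hr exposure; CellTiter-Fluor, 1 hr; fluorescence read.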

A short description of assay [7]: Caspase-3/7 induction in CHO-K1 cells by small molecules, qHTS cell viability counter screen (AID 1346979). Further: nearly all actives have a fitted effect of over 35% in size. Further: potency means the concentration at half of the fitted maximal effect. Summed up:
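Following a 5hr settling period, CHO-K1 cells at 1,500 per well received DMSO-dissolved compounds. Cell viability was quantified 16hr later by CellTiter-Fluor fluorescence, measured after 1hr with reagent at 37C.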

In assay [8] the target is Nuclear receptor subfamily 1 group I member 2 (Rattus norvegicus) (UniProt Q9R1A7). As to the kind of experiment: Rat pregnane X receptor (rPXR) activation by small molecules, qHTS assay (AID 1346983). Further: nearly all actives have a fitted effect of over 20% in size. The conditions noted are these: rPXR luciferase reporter cells, One-Glo luminescence, 24 h; max activation: stronger effect = higher value. An outline of the steps: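 Cell-based rPXR luciferase reporter assay, 2,000 cells per well, rested 5hr at 37 C before compound addition in DMSO, then 24 hr at 37 C. One-Glo reagent was added and luminescence read after 30 min at room temperature.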
Nuclear receptor subfamily 1 group I member 2 (Rattus norvegicus), sequence (Q9R1A7 whole entry, looked up): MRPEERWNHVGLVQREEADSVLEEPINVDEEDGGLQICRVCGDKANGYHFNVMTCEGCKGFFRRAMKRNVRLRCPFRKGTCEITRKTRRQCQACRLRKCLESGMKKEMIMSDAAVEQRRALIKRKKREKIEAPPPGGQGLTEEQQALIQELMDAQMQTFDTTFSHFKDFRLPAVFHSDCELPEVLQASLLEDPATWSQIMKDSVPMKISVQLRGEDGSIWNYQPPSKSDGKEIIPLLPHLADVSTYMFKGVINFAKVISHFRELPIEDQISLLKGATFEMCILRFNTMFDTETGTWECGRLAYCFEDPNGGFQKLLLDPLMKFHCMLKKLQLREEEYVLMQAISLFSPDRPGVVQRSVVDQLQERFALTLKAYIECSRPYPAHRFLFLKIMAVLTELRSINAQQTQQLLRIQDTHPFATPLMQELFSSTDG

In assay [9] the target is Nuclear receptor subfamily 1 group I member 2 (Homo sapiens) (UniProt O75469). As to the kind of experiment: Human pregnane X receptor (PXR) activation by small molecules, qHTS assay (AID 1346985). Further: nearly all actives have a fitted effect of over 40% in size. Further: potency means the concentration at half of the fitted maximal effect. An outline of the steps:
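DPX-2 cells (HepG2 co-transfected with a PXR response element and a CYP3A4-promoter luciferase construct) were seeded at 2,000 per well, rested 5 hr at 37C, then exposed to DMSO-dissolved compounds for 24 hr. Activation was read as luciferase luminescence.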

For assay [10] the target is unchanged. As to the kind of experiment: CYP3A4 induction through human pregnane X receptor (PXR) by small molecules, qHTS assay (AID 1346984). Further: nearly all actives have a fitted effect of over 40% in size. Summed up: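 Luminescence readout: luciferase signal after One-Glo (30 min, room temperature), following 3 h at 37C with 3uM final Luciferin-IPA P450 substrate. Cells were DPX-2 (HepG2, PXR/CYP3A4-luc co-transfected) dosed for 24 h.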
On the % scale 0 is the no-effect control and ±100 the full control effect.

Acetylcholinesterase (Homo sapiens), sequence (P22303 whole entry, looked up): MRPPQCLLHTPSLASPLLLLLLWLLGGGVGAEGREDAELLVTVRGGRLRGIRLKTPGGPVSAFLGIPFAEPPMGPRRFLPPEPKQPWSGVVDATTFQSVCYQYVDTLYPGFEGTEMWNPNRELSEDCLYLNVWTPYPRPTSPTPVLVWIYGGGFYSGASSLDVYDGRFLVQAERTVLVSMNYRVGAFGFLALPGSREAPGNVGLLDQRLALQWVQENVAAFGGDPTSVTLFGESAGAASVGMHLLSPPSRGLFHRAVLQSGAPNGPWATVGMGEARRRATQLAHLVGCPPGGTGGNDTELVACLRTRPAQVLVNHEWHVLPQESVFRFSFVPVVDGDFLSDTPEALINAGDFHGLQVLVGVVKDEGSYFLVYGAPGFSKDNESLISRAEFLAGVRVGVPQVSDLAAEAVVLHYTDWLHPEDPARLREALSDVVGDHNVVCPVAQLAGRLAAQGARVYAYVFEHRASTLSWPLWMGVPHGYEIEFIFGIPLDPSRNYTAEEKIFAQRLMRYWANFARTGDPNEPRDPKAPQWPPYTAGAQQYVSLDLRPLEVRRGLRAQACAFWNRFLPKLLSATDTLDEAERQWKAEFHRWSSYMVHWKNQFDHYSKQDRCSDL
Nuclear receptor subfamily 1 group I member 2 (Homo sapiens), sequence (O75469 whole entry, looked up): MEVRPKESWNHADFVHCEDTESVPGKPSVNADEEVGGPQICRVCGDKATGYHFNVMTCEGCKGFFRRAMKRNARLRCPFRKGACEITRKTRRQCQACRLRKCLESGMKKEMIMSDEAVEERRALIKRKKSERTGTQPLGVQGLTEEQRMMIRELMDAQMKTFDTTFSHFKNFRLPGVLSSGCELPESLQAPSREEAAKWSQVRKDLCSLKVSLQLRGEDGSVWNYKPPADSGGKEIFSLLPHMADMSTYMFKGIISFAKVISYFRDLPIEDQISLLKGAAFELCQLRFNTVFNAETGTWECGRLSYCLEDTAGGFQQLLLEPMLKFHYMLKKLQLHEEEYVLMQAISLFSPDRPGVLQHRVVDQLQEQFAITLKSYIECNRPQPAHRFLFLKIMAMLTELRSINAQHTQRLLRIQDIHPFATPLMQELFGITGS

Take `CCOC(=O)CC(=O)CCl`: the Potency result in assay [1], in assay [2], in [3], in [4] and in assay [5] was “inactive” in each case.

`OC(c1ccc(Cl)cc1)(c1ccc(Cl)cc1)C(Cl)(Cl)Cl`: the Potency result in assay [1], in assay [2], in [6] and in assay [5] was “inactive” in each case. Besides, in assay [4], the Potency is 24.3 µM (active).

On to `O=C(Nc1ccc2[nH]ccc2c1)c1cc2cc(F)ccc2n1Cc1cccc(F)c1`, for which the Potency in [1] was 61.1 µM (active); in assay [7], 30.6 µM (active); in [6], 61.1 µM (active); in assay [4] it was 24.3 µM (active). Moreover, the Potency result in assay [5] was “inactive”.

As to `O=[N+]([O-])c1ccc2ccc3cccc4ccc1c2c34`, the Potency result in assay [2], in [3] and in assay [5] was “inactive” in each case. Besides, the Potency in [7] is 43.2 µM (active); in assay [6], 27.3 µM (active); in assay [4], 21.7 µM (active).

On to `C[C@@H]1O[C@@H](O[C@H]2C[C@@H](O)[C@]3(CO)[C@H]4[C@H](O)C[C@]5(C)[C@@H](C6=CC(=O)OC6)CC[C@]5(O)[C@@H]4CC[C@]3(O)C2)[C@H](O)[C@H](O)[C@H]1O`, for which the Potency entry in [2], in [7], in [3], in assay [6], in [4] and in assay [9] was “inactive” in each case. Moreover, the Potency entry in assay [5] was “inactive”. The max activation in assay [8] was 0.399% and -3.08%.

`COc1cccc2c1C(=O)c1c(O)c3c(c(O)c1C2=O)C[C@@](O)(C(=O)CO)CC3OC1CC(N2CCOC(OC)C2)C(O)C(C)O1` (some centres undefined): the Potency is 0.168 µM (active) in [1]; 9.44 µM (active) in assay [7]; 0.168 µM (active) in [3]; 16.8 µM (active) in [6]; 12.3 µM (active) in assay [5]. For the same molecule, the Potency result in assay [4] was “inactive”.

For `c1cc[c]([Sb]([c]2ccccc2)[c]2ccccc2)cc1`, the Potency entry in [1], in [6] and in assay [5] was “inactive” each time. Moreover, the Potency in [7] is 68.6 µM (active); in [4], 54.5 µM (active).

Turning to `N#CCCC(Br)(C#N)CBr` (centres undefined), the Potency entry in [2] and in assay [3] was “inactive” in each case. In assay [7], the Potency is 30.6 µM (active).

As for `CN(C)c1ccc(N=Nc2ccccc2)cc1`, the Potency entry in assay [2], in [3] and in assay [5] was “inactive” throughout. For the same molecule, the results for the Potency in [7], in assay [6] and in [4] were 30.7 µM (active), 48.6 µM (active) and 7.7 µM (active), respectively.

As to `Clc1ccc(CCC(Cn2ccnc2)Sc2c(Cl)cccc2Cl)cc1` (centres undefined), the Potency result in [2], in assay [3], in assay [10] and in assay [5] was “inactive” throughout. Also, the results for the Potency in assay [7], in assay [4] and in assay [9] were 11.9 µM (active), 4.22 µM (active) and 4.47 µM (active), respectively.

Regarding `CC(=O)[O-].[Tl+]`, the Potency in assay [1] was 27.5 µM (active); in [7], 43.5 µM (active). In addition, the Potency entry in assay [3] and in assay [6] was “inactive” in each case.

For the molecule `CC(C)CC(C)(c1ccc(O)cc1)c1ccc(O)cc1`, the Potency in assay [1] is 50.1 µM (active); in assay [7], 61.3 µM (active) and 61.1 µM (active); in [6] it was 68.7 µM (active) and 61.1 µM (active); in assay [4] it was 8.65 µM (active) and 13.7 µM (active). The Potency result in [3] and in assay [5] was “inactive” each time.

Consider `CCCCCCCCCC[N+](C)(C)CCCCCCCCCC`, for which the values for the Potency in assay [1], in assay [7] and in assay [6] were 27.3 µM (active), 19.3 µM (active) and 68.6 µM (active), respectively. The Potency result in [4], in assay [10] and in assay [9] was “inactive” in each case. Moreover, the max activation in assay [8] is -13.5%.

On to `CCN(CC)c1c([N+](=O)[O-])cc(C(F)(F)F)c(N)c1[N+](=O)[O-]`, for which the Potency entry in assay [1], in assay [3], in assay [6] and in assay [5] was “inactive” each time. In addition, the Potency in assay [4] was 6.86 µM (active).

As to `C[C@H]1O[C@@H](O[C@H]2[C@@H](O)C[C@H](O[C@H]3[C@@H](O)C[C@H](O[C@H]4CC[C@@]5(C)[C@H](CC[C@@H]6[C@@H]5CC[C@]5(C)[C@@H](C7=CC(=O)OC7)CC[C@]65O)C4)O[C@@H]3C)O[C@@H]2C)C[C@H](O)[C@@H]1O`, the Potency result in assay [2], in assay [7], in [3], in [4], in assay [9] and in assay [5] was “inactive” throughout.

In the case of `CC(C)(C)C(O)/C(=C\c1ccc(Cl)cc1Cl)n1cncn1` (centres undefined), the Potency in assay [1] is 74 µM (active); in [7] it was 37.1 µM (active); in assay [6], 83 µM (active); in assay [4] it was 41.6 µM (active). Moreover, the Potency result in assay [3] was “inactive”.

`Clc1ccc(CSC(Cn2ccnc2)c2ccc(Cl)cc2Cl)cc1` (centres undefined): the Potency result in assay [2], in assay [3], in assay [10] and in [5] was “inactive” each time. The Potency is 18.8 µM (active) in assay [7] and 9.44 µM (active) in assay [4]. In addition, the max activation in assay [8] was 11.4%.

Regarding `CCCOCC(=Nc1ccc(Cl)cc1C(F)(F)F)n1ccnc1`, the Potency in assay [1] is 61.1 µM (active); in assay [7], 48.5 µM (active); in assay [4], 24.3 µM (active). Moreover, the Potency entry in assay [3] and in assay [5] was “inactive” in each case.

For `CCCN(CCC)CCc1c[nH]c2ccccc12`, the Potency result in [2], in assay [7], in assay [3], in assay [6], in [4] and in assay [5] was “inactive” throughout.

In the case of `CC(C)CCCCCCCOP(=O)(Oc1ccccc1)Oc1ccccc1`, the Potency entry in assay [1], in [2], in assay [3] and in assay [5] was “inactive” in each case. For the same molecule, the Potency in [4] is 6.89 µM (active).

In the case of `CC(=O)/C=C/c1ccc2c(c1)OCO2`, the Potency entry in [2] and in assay [3] was “inactive” each time. In addition, in assay [4], the Potency is 61.4 µM (active).

Turning to `OC(Cc1ccccc1Cl)(Cn1cncn1)C1(Cl)CC1` (centres undefined), the Potency entry in assay [2], in assay [3] and in assay [5] was “inactive” throughout. The Potency in assay [4] was 34.4 µM (active).

With `CC(C)N1C(=O)N(c2ccccc2)CSC1=NC(C)(C)C`, the Potency entry in assay [2], in assay [3] and in assay [5] was “inactive” throughout. Further, the Potency was 61.1 µM (active) in assay [7] and 6.11 µM (active) in assay [4].

Consider `C=CCC1=C(C)C(OC(=O)C2C(C=C(C)C)C2(C)C)CC1=O` (centres undefined), for which the Potency entry in assay [2], in assay [3] and in [5] was “inactive” each time. The results for the Potency in [7] and in assay [4] were 55.3 µM (active) and 10.3 µM (active), respectively.

Turning to `Nc1ccc(Sc2ccc(N)cc2)cc1`, the Potency result in [2], in [7], in assay [3] and in assay [5] was “inactive” in each case. Moreover, in [4], the Potency is 34.4 µM (active).

`Nc1ccc([N+](=O)[O-])cc1Cl`: the Potency result in [2], in [3], in [4] and in assay [5] was “inactive” throughout. The Potency in assay [7] was 61.1 µM (active).
